# Data published in PubChem BioAssay AID624298 (National Center for Advancing Translational Sciences (NCATS), 2012).
# Records with an inconclusive call do not appear. Where a call stands in place of a potency, no number is given. Calls of active or inactive are those of the source. Calls follow the shape of the dose curve; as a rule, active = well fitted activation curve with a large enough effect; inconclusive = small, poorly fitted or top-dose-only effect; inactive = no such curve, though single readings can be large or run the other way.
# Experiment: Activators of T cell receptors: Hit Validation
# Settings: primary human leukocytes, cytokine release by HTRF, 48 h, TCR-stimulated with anti-CD3 beads; series mostly up to 46.1 µM
# Description: Normally activation of naive T cells requires two signals. 1. A signal through the T cell receptor (TCR) which provides antigen specificity to the response. 2. Signals through co-stimulatory molecules, which are necessary for proliferation, survival and cytokine production. In the absence of co-stimulatory signals T cells are not effectively activated, and may even be rendered anergic or unresponsive to subsequent signaling. This lack of costimulation has been shown in multiple model systems to be a major factor in the limited strength and effectiveness of anti-tumor T cell responses. The goal of this project is to identify small molecule compounds that will stimulate T cell activation in the presence of TCR signaling but in the absence of co-stimulatory signals, thereby allowing activation of naive T cells in the absence of co-stimulation. Identification of such compounds would have clear experimental and clinical applications in instances where desirable antigen-specific immune responses are not generated due to a lack of co-stimulation, for example in the generation of anti-tumor responses.
# In collaboration between the National Cancer Institute and NIH Chemical Genomics Center, a high-throughput amenable screen was developed to discover small molecules that co-stimulate and activate human T cell receptors. The screen will be carried out using a novel homogeneous time resolved fluorescence energy transfer (HTRF) assay to measure production of the cytokine IL-2 by activated T cells and will be tested against the NIH Molecular Libraries Small Molecule Repository (MLSMR). This is the same assay tested against the hits identified in the primary screen.
# NIH Chemical Genomics Center [NCGC]
# NIH Molecular Libraries Probe Centers Network [MLPCN]
# Assay Submitter (PI): Richard Hodes, National Cancer Institute, NIH
# Primary human leukocytes are incubated with a-CD3 beads and compounds for 48 hr. The amount of secreted IL-2 is then assayed with a HTRF IL-2 kit. The presence of IL-2 cytokine captures the detection reagents and brings the a-IL-2-K and a-IL-2-d2 into close proximity. Upon excitation with 320nm light, the europium cryptate is capable of transferring energy to acceptor molecules within close proximity, resulting in acceptor molecule emission at 665nm.
# Potency is read from the fitted curve at half-maximal effect.
row,SMILES,Potency
1,O=C1c2ccccc2C(=O)N1CCCC(=O)N1CCCc2ccccc21,inactive
2,O=C1N/C(=C/c2cccs2)C(=O)N1Cc1ccc(Br)cc1,inactive
3,CC1(C)Cc2cccc(OCC(=O)NCc3ccc(F)cc3)c2O1,inactive
4,COc1cc(/C=C/C(=O)O)cc(OC)c1OC,inactive
5,Cc1[nH]c2ccccc2c1C(=O)COc1ccccc1F,inactive
6,Cc1cc(=O)[nH]c(N/N=C/c2cccs2)n1,inactive
7,CCOC(=O)C1CCN(C(=O)c2cccc(S(=O)(=O)N3CCc4ccccc43)c2)CC1,inactive
8,O=C(CCCN=C1NS(=O)(=O)c2ccccc21)Nc1ccc(Cl)cc1,inactive
9,COc1ccccc1CNC(=O)CSc1ccc(Br)cc1,inactive
10,CC(C)(C)CC(=O)N1CCN(c2ccc(S(=O)(=O)N3CCOCC3)cc2[N+](=O)[O-])CC1,inactive
11,CC(=O)Nc1ccc(C(=O)OCC(=O)N(c2ccccc2)C2CCS(=O)(=O)C2)cc1 (stereo not given),inactive
12,COc1ccc(C(=O)COC(=O)c2sc(C)nc2C)cc1OC,inactive
13,C/C(=N\NC(=O)COc1ccc([N+](=O)[O-])cc1)c1ccco1,inactive
14,Cn1c(=O)c2c(ncn2CC(O)CO)n(C)c1=O (stereo not given),inactive
15,COc1ccc(C(=O)Nc2cccc(NC(C)=O)c2)cc1OC,inactive
16,Cc1ccc(NC(=O)CN(C)C(=O)COC(=O)c2nccnc2N)cc1,inactive
17,CCCn1c(-c2ccccc2)nc2c(=O)n(C)c(=O)[nH]c21,inactive
18,Cc1ccc(C(=O)NNC(=O)COC(=O)COc2ccccc2C#N)cc1,inactive
19,CCOc1ccc(/C=N/NC(=O)c2ccc(O)cc2)cc1CN1CC2CC(C1)c1cccc(=O)n1C2 (stereo not given),inactive
20,O=S(=O)(c1ccc(=S)[nH]c1)N1CCCCCC1,inactive

row,SMILES,Potency
1,CC(C)CSc1nc2c(c(=O)[nH]c(=O)n2C)n1CC(O)COc1cccc2ccccc12 (stereo not given),inactive
2,CN(C)S(=O)(=O)c1ccc2oc(SCC(=O)c3c(N)n(C4CC4)c(=O)[nH]c3=O)nc2c1,inactive
3,COc1ccccc1C(=O)NCCC(=O)N1CCN(S(=O)(=O)c2cccc(Cl)c2)CC1,inactive
4,Cc1ccc(C(=O)NCCc2nnc3ccc(SCC(=O)N4CCCCC4)nn23)cc1,inactive
5,Cn1nc(C(F)(F)F)cc1-c1ccc(S(N)(=O)=O)s1,inactive
6,O=C(NCCCNCc1ccccc1)/C(=N\O)c1ccccc1,inactive
7,Cc1ccc(NS(=O)(=O)c2ccc(C)c(C(=O)NCC(c3ccccc3)N(C)C)c2)cc1 (stereo not given),inactive
8,CCN(CC(=O)Nc1c(F)cccc1F)C(=O)C1CCN(S(=O)(=O)c2ccccc2C(=O)OC)CC1,inactive
9,COc1ccc(CN2CCN(C(=O)c3cc(C4CC4)nn3-c3ccccc3)CC2)cc1F,inactive
10,CCOc1cc(/C=N/O)cc(Br)c1OCC(=O)NCc1ccccc1,inactive
11,CC(NC(=S)NCCN1CCOCC1)C12CC3CC(CC(C3)C1)C2 (stereo not given),inactive
12,CCN(CC)S(=O)(=O)c1ccc(N2CCN(C)CC2)c(NC(=O)CN2C(=O)NC3(CCCCC3)C2=O)c1,inactive
13,Cc1cc(OCC(=O)OCC(=O)NCC2CCCO2)ccc1Cl (stereo not given),inactive
14,O=C(Nc1nnc(-c2ccccc2)s1)c1cccc(S(=O)(=O)N2CCOCC2)c1,inactive
15,CCC(=C/c1sc2ccc3ccccc3c2[n+]1C)/C=C1\Sc2ccc3ccccc3c2N1C,9.96 µM (active)
16,COc1cc(N=c2ssnc2Cl)c(OC)cc1Cl,inactive
17,Cc1cc(C)c(-c2csc(NC(=O)C3=NN(c4ccccc4)C(=O)CC3)n2)c(C)c1,inactive
18,CCn1nnnc1NC(=O)c1ccc2ccccc2c1,inactive
19,S=c1[nH]nc(-c2cccnc2)n1C1CCCCC1,inactive
20,NC(=O)c1ccccc1,inactive
